EWS-Fli inh – EWS/Fli transcriptional activity inhibition; A673 NR0B1-luciferase reporter, viability-normalised; inhibition, % at 12.6 µM; 0.67% of 350,000 active; AID 651661;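 active = mean inhibition of at least 50% after viability correction, with every replicate also passing that limit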;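 note: firefly luciferase signal divided by Alamar Blue viability fluorescence both relative to DMSO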
TROY NFkB inh – blocks TROY-dependent signaling in reporter cells. 0.98% of 360,000 active. Q293 LMP1-TROYcd NF-kB luciferase reporter, 4 h. inhibition, % at 10 µM;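 active = compounds whose plate-normalised and pattern-corrected inhibition of the luciferase reporter signal at the single screening dose is 50% or more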
PAX8 inh HTS – inhibitors of PAX8 transcriptional activity in RMG-I cells; RMG-I TPO-luciferase reporter, SteadyGlo, 24 h; inhibition, % at 12.6 µM; 1.2% of 360,000 active; AID 652154;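 active = mean replicate inhibition at least 60% with every replicate also reaching 60%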;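 note: luciferase light reporting Pax8 driven TPO promoter activity; plate controls were median of neutral control wells for no effect and mitoxantrone controls for full effect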
LGR2 inh – inhibitors of bursicon-induced Drosophila LGR2 receptor cAMP signaling; HEK293 LGR2, CRE-luciferase, bursicon-stimulated, 4 h; inhibition, % at 9.99 µM; 0.35% of 380,000 active;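 active = drop in luminescence signal, shown as inhibition above about 50% in the replicate tests, limit read from the data, passing the limit was not always enough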;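 note: agonist challenge used bursicon conditioned medium at about half maximal strength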
EBV LMP1 NFkB – reduces LMP1-driven NF-kappaB luciferase signal | LMP1-induced NF-kappaB luciferase reporter cells, luminescence | 0.69% of 350,000 active | inhibition, % at 12.5 µM; in the data active = inhibition above about 41%;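 note: 0% = neutral control wells and 100% = reference inhibitor control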
TWEAK Fn14 block – blocks TWEAK-Fn14 interaction in a reporter cell assay. TWEAK-stimulated Fn14 reporter cells, luciferase luminescence, 8 h. inhibition, % at 10 µM. 2% of 360,000 active. AID 1159606; in the data active = inhibition above about 50%
* = called active by the depositor. Shown are actives, neighbours in structure and some others; about 3.2% of the full set was active somewhere.

CN1CCN(Cc2nc3ccccc3c(=O)n2Cc2nc(-c3ccc4ccccc4c3)cs2)CC1 was read as EWS-Fli inh 39.6, TROY NFkB inh 40.5, PAX8 inh HTS 17.2, LGR2 inh 89.8*, EBV LMP1 NFkB 5.6 and TWEAK Fn14 block -121.2.
COCC(=O)Nc1ccc2c(c1)[C@H]1C[C@@H](CC(=O)N3CCCCC3)O[C@@H](CO)[C@H]1O2 was read as EWS-Fli inh 1.5, PAX8 inh HTS -1.9 and LGR2 inh -17.3.
Cc1noc(C)c1NC(=O)N(C)C[C@H]1OCCCC[C@@H](C)Oc2ccc(NC(=O)Nc3ccccc3)cc2C(=O)N([C@H](C)CO)C[C@@H]1C was read as EWS-Fli inh -4.6, PAX8 inh HTS 7.4 and LGR2 inh 23.0.
Screening CCOC(=O)c1c(-c2ccc(OC)cc2)csc1/N=C/C1=C(O)CCCC1=O returned TROY NFkB inh 12.0, PAX8 inh HTS -26.1, LGR2 inh 21.7, EBV LMP1 NFkB 53.1* and TWEAK Fn14 block 20.1.
For C[C@@H]1CN([C@@H](C)CO)C(=O)c2cccc(NC(=O)Nc3ccc4c(c3)OCO4)c2O[C@H]1CN(C)Cc1ccc2c(c1)OCO2 the results were EWS-Fli inh -20.1, PAX8 inh HTS -10.8 and LGR2 inh 11.0.
For CCN(CC)S(=O)(=O)c1cccc(NC(=O)c2ccc(-n3nc(C)cc3C)cc2)c1 the results were TROY NFkB inh 47.7, PAX8 inh HTS -3.2, LGR2 inh 33.1, EBV LMP1 NFkB 7.2 and TWEAK Fn14 block 60.3*.
For C[C@@H]1CN([C@@H](C)CO)C(=O)c2cc(NC(=O)Nc3ccccc3)ccc2O[C@@H]1CN(C)Cc1ccc(Oc2ccccc2)cc1 the results were EWS-Fli inh 10.1, PAX8 inh HTS 22.0 and LGR2 inh -8.5.
For CN(C)CCCNC(=O)C[C@H]1CC[C@H]2[C@@H](COc3ccc(NC(=O)NC4CCCC4)cc3C(=O)N2C)O1 the results were EWS-Fli inh -1.7, PAX8 inh HTS -5.0 and LGR2 inh -17.2.
`C[C@H](CO)N1C[C@H](C)[C@H](CN(C)S(=O)(=O)c2ccc(C(F)(F)F)cc2)OCc2ccccc2-c2c(n(C)c3ccccc23)C1=O` gave EWS-Fli inh -8.0, PAX8 inh HTS 53.7 and LGR2 inh 53.4*.
Cc1csc(NC(=O)c2cnc3ccccc3n2)n1 was read as EWS-Fli inh 57.6*, TROY NFkB inh 25.2, PAX8 inh HTS -24.4, LGR2 inh 58.4*, EBV LMP1 NFkB 17.0 and TWEAK Fn14 block 52.2*.
For O=C(NCCc1cccs1)c1ccc(Cl)cc1 the results were EWS-Fli inh 10.5, TROY NFkB inh 3.4, PAX8 inh HTS -28.3, LGR2 inh 10.2, EBV LMP1 NFkB 8.9 and TWEAK Fn14 block 58.9*.
CCNC(=O)Nc1ccc2c(c1)C(=O)N(C)[C@H]1CC[C@@H](CC(=O)NCCOC)O[C@H]1CO2 was read as EWS-Fli inh -8.3, PAX8 inh HTS 40.7 and LGR2 inh -6.8.
Screening C=CCN(c1ccccc1)S(=O)(=O)c1cccc(C(=O)Nc2ccncc2)c1 returned EWS-Fli inh 35.7, TROY NFkB inh 41.8, PAX8 inh HTS 15.6, LGR2 inh 11.0, EBV LMP1 NFkB 11.8 and TWEAK Fn14 block 32.2.
`COC(=O)c1ccsc1NC(=O)CS(=O)(=O)c1ccccc1` gave EWS-Fli inh 5.8, TROY NFkB inh -6.2, PAX8 inh HTS -11.1, LGR2 inh -0.1, EBV LMP1 NFkB 1.7 and TWEAK Fn14 block -3.1.
Screening COc1ccc(C(C(=O)NC2CCCCC2)N(C(=O)CCl)c2ccc(OC)cc2)cc1 (configuration not stated) returned TROY NFkB inh -7.8, EBV LMP1 NFkB inconclusive and TWEAK Fn14 block 64.3*.
For CC(=O)NC(C)c1cc(Cl)c2cccnc2c1O (configuration not stated) the results were EWS-Fli inh 21.1, TROY NFkB inh -5.9, PAX8 inh HTS 25.2, LGR2 inh -3.1, EBV LMP1 NFkB 8.7 and TWEAK Fn14 block 10.6.
For Cc1noc(C)c1NC(=O)Nc1cccc2c1O[C@H](CN(C)Cc1ccccc1)[C@@H](C)CN([C@H](C)CO)C2=O the results were EWS-Fli inh -3.7, PAX8 inh HTS 24.7 and LGR2 inh -9.9.
`CC(=O)c1c(C)oc2c1cc(O)c1ccccc12` gave EWS-Fli inh -1.0, TROY NFkB inh -22.1, PAX8 inh HTS 24.1, LGR2 inh -9.4, EBV LMP1 NFkB 11.8 and TWEAK Fn14 block -20.6.
CCC(=O)N1C[C@@H](C)[C@H](OC)CN(C)C(=O)c2cc(NC(=O)Nc3ccccc3)ccc2OC[C@H]1C was read as EWS-Fli inh 5.0, PAX8 inh HTS 1.1 and LGR2 inh -10.8.
For O=C1CCCN1Cc1ncnn1-c1ccccc1 the results were EBV LMP1 NFkB 3.3 and TWEAK Fn14 block 64.6*.
COc1ccc(-c2csc(NC(=O)C3CC(=O)N(c4ccc5c(c4)OCCO5)C3)n2)cc1 (configuration not stated) was read as TROY NFkB inh 55.5*, PAX8 inh HTS -13.3, LGR2 inh 23.5, EBV LMP1 NFkB 9.5 and TWEAK Fn14 block 84.7*.
For CCC(C(=O)Nc1ccc(S(=O)(=O)Nc2ncccn2)cc1)c1ccccc1 (configuration not stated) the results were EWS-Fli inh -4.0, TROY NFkB inh 13.8, PAX8 inh HTS -8.6, LGR2 inh 15.0, EBV LMP1 NFkB 22.6 and TWEAK Fn14 block 85.6*.
For Cc1ccc(NC(=S)NNC(=S)Nc2cccc(C(F)(F)F)c2)cc1 the results were EWS-Fli inh -12.3, TROY NFkB inh -27.9, PAX8 inh HTS 4.9, EBV LMP1 NFkB -25.4 and TWEAK Fn14 block -33.0.
`COc1ccc2nc(NC(=O)CSc3nc(SC)ns3)sc2c1` gave EWS-Fli inh -13.0, TROY NFkB inh 23.6, PAX8 inh HTS -64.6, LGR2 inh -31.5, EBV LMP1 NFkB -4.5 and TWEAK Fn14 block 52.7*.
Screening COc1ccc(S(=O)(=O)N2CCC(C(=O)NC3CC3)CC2)cc1 returned EWS-Fli inh 2.3, TROY NFkB inh 3.4, PAX8 inh HTS -3.6, LGR2 inh -24.0, EBV LMP1 NFkB 3.9 and TWEAK Fn14 block -17.6.
`N=c1c2c(n(Cc3ccc(Cl)c(Cl)c3)c3c1CCC3)CCCC2` gave TROY NFkB inh 44.7, EBV LMP1 NFkB 6.1 and TWEAK Fn14 block 47.5.
`COc1ccc(CN(C)C[C@@H]2Oc3c(NC(=O)C4CCCCC4)cccc3C(=O)N([C@H](C)CO)C[C@H]2C)cc1` gave EWS-Fli inh -3.4, PAX8 inh HTS 64.0* and LGR2 inh -8.9.
For CC1=CC(C)(C)Nc2ccc(OC(=O)C(Cc3ccccc3)N3C(=O)c4ccccc4C3=O)cc21 (configuration not stated) the results were TROY NFkB inh -3.7, EBV LMP1 NFkB 1.0 and TWEAK Fn14 block 110.3*.
For COc1ccc(NS(=O)(=O)c2ccc(NC(=O)Cc3cccs3)cc2)cc1 the results were EWS-Fli inh 4.1, TROY NFkB inh 64.7*, PAX8 inh HTS -4.4, LGR2 inh 0.7, EBV LMP1 NFkB 5.6 and TWEAK Fn14 block 38.0.
Screening CCC(C)(C)c1ccc(Oc2cccc(C(=O)O)c2)cc1 returned EWS-Fli inh -80.2, TROY NFkB inh -43.4, PAX8 inh HTS -29.8, LGR2 inh -34.1, EBV LMP1 NFkB -16.3 and TWEAK Fn14 block -18.7.

Source: PubChem BioAssay (several laboratories)
